Sampled rows, rich in hits. Any-hit rate of the full collection: about 3.4%.
pPAFAH FP inh: pPAFAH enzyme inhibitors, primary screen, biochemical, fluorescence polarization, human; 330,000 tested, 1.5% active; inhibition, % at 3.39 µM; recombinant pPAFAH, FP-rhodamine probe fluorescence polarization;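 active = inhibition above the mean inhibition across the screen plus 3 SD, cut at about 25% in these data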;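 also: inhibitors block binding of the rhodamine activity-based probe so polarization drops; 0% = enzyme with DMSO and 100% = wells lacking pPAFAH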
PAFAH1B3 FP inh: PAFAH1B3 enzyme inhibitors, primary screen, biochemical, fluorescence polarization, human; Platelet-activating factor acetylhydrolase IB subunit alpha1 (Homo sapiens), Q15102; recombinant PAFAH1B3, FP-rhodamine probe; inhibition, % at 3.39 µM; 340,000 tested, 0.28% active;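 active = inhibition above the screen-wide average of all tested compounds plus 3 SD, cut at about 25% in these data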;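 also: 0% = enzyme with DMSO only and 100% = wells lacking PAFAH1B3 protein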
PAFAH2 inh: PAFAH2 enzyme inhibitors, primary screen, biochemical, fluorescence polarization, human. Platelet-activating factor acetylhydrolase 2, cytoplasmic (Homo sapiens), Q99487. recombinant PAFAH2, FP-rhodamine activity probe. inhibition, % at 3.39 µM. 340,000 tested, 0.99% active;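 active = inhibition above the mean over all tested compounds plus 3 SD, cut at about 30% in these data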;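 also: inhibitors block probe labeling of enzyme so polarization drops; 0% = enzyme with DMSO and 100% = wells lacking PAFAH2 protein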
PP5 primary: PP5 phosphatase inhibitors, primary screen, biochemical, fluorescence | Serine/threonine-protein phosphatase 5 (Homo sapiens), P53041 | purified PP5c, OMFP substrate fluorescence | inhibition, % at 6.7 µM | 320,000 tested, 0.18% active | AID 1987, 2009;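 active = inhibition above the campaign's mean inhibition across all tested compounds plus 3 SD, cut at about 9.5% in these data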;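 also: 0% = DMSO only and 100% = 100 µM cantharidin control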
Target sequence (P53041 whole entry, looked up): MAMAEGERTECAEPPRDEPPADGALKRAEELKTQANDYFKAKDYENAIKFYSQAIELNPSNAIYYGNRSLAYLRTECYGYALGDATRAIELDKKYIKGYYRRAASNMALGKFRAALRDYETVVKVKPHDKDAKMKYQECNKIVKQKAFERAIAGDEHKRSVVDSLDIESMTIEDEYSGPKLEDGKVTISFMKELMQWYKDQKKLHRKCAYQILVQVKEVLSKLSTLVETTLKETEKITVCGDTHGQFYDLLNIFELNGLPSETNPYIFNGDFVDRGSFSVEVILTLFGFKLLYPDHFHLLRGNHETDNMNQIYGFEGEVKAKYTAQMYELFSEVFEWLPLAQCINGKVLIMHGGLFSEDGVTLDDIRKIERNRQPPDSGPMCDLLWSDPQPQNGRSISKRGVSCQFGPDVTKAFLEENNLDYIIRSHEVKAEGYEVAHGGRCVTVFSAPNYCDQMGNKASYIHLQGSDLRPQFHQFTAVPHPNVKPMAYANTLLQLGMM
PP1 counter: PP1-alpha phosphatase inhibitors, primary screen, counter-screen for PP5 inhibitor project, biochemical, fluorescence, OMFP substrate, single point; Serine/threonine-protein phosphatase PP1-alpha catalytic subunit (Homo sapiens), P62136; purified PP1alpha; inhibition, % at 6.7 µM; 320,000 tested, 0.9% active; AID 2235, 2010;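 active = inhibition above the mean inhibition of all tested compounds plus 3 SD, computed separately for each screening campaign, cut at about 15% in these data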
PAFAH1B2 inh: PAFAH1B2 enzyme inhibitors, primary screen, biochemical, fluorescence polarization, human; Platelet-activating factor acetylhydrolase IB subunit alpha2 (Homo sapiens), P68402; AID 492953, 2010; inhibition, % at 3.39 µM; 340,000 tested, 1.2% active; recombinant PAFAH1B2, FP-rhodamine activity probe;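 active = inhibition above the mean of all tested compounds plus 3 SD, cut at about 24% in these data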;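 also: 0% = enzyme with DMSO and 100% = wells lacking PAFAH1B2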
* hit, by the source's call; x = no result given.

SMILES	pPAFAH FP inh	PAFAH1B3 FP inh	PAFAH2 inh	PP5 primary	PP1 counter	PAFAH1B2 inh
CCC(=O)NCC(c1cccs1)N1CCOCC1 (stereo not drawn)	3.8	1.5	1.4	-1.9	-4.2	-2.9
CC(C)(C)C1CCC2(CC1)C(C#N)=C(SCC(=O)Nc1ccccc1)NC(=O)C2C#N (stereo not drawn)	8.9	8.1	5.0	6.6	8.0	57.5*
CCCn1nnc(NC(=S)NC(=O)/C=C/c2ccco2)n1	26.3*	4.0	12.5	1.2	2.4	3.5
COc1ccc(CNC(=O)COC(=O)C2CC2C)cc1OC (stereo not drawn)	0.4	4.6	8.4	-0.6	-1.7	2.7
COc1cc(C=O)ccc1OCCOCCOc1ccc(Cl)cc1	1.7	2.2	2.4	3.0	2.7	2.2
Cc1ccc(C)n1-c1sc2c(c1C(=O)O)CCCC2	25.5*	-2.4	16.5	1.5	-0.4	2.5
CCOC(=O)C1=C(O)/C(=C\c2ccc(CNS(=O)(=O)c3ccc(Br)cc3)o2)N=C1C	27.7*	9.5	-3.1	1.6	3.0	7.8
C[C@@H]1COC(=O)[C@H](Cc2ccc(F)cc2)CC/C=C/C[C@@H](CC(=O)N[C@H](CO)Cc2ccccc2)C(=O)N1	2.0	9.3	3.0	x	x	7.8
Cc1cc(C)n2nc(-c3ccc(Cl)cc3)cc2n1	4.9	8.1	7.2	2.8	3.0	3.4
CN(C)C(=O)NC1CCCCCCCCCCC1	-1.2	11.8	0.9	-1.5	2.1	36.4*
CN(CC(=O)Nc1ccc(Cl)cc1)CC(=O)Nc1ccc(C(N)=O)cc1	0.2	3.8	8.0	-0.2	-1.3	7.9
CCOC(=O)c1c(C)[nH]c(C)c1C(=O)COC(=O)/C=C/c1cccc(F)c1	2.1	5.2	1.6	2.8	-0.5	-2.5
COc1cc(C[C@@H](C)[C@@H](C)Cc2ccc(O)c(OC)c2)ccc1O	1.2	2.0	8.1	x	x	26.5*
O=C(c1ccc(Br)s1)N1CCc2ccccc2C1	6.7	1.4	-1.8	3.6	-3.1	-3.8
O=C(NCCc1nnc2ccc(N3CCCCCC3)nn12)c1ccccc1	0.7	3.1	-13.2	-1.4	-0.5	1.0
COc1cc(OC)cc(C(=O)OCC(=O)Nc2ccc(N3CCCCC3)cc2)c1	1.4	5.3	4.7	-3.1	0.1	-0.2
COc1cccc(C(=S)N2CCOCC2)c1OS(=O)(=O)c1ccc(Cl)cc1	27.1*	10.9	-2.2	3.3	-0.9	-2.9
COc1cc(CC(=O)O)ccc1O	34.2*	-2.4	1.0	-0.4	-0.8	-2.2
O=C(O)c1cccc(S(=O)(=O)N(Cc2ccccc2)c2ccccc2)c1	-0.7	3.0	7.2	0.3	-5.0	25.6*
OC1(c2ccc(Cl)cc2)CCN(Cc2cn[nH]c2-c2ccccc2)CC1	2.0	6.1	0.8	3.7	0.4	5.0
Cc1cc(-c2nc3cccnc3s2)ccc1NS(=O)(=O)c1cccs1	32.7*	1.7	5.3	0.6	-4.0	7.9
O=C(Cc1ccc(Br)cc1)Nc1ncc([N+](=O)[O-])s1	15.2	12.2	11.3	1.2	4.8	35.1*
CCCNC(=O)Cn1cnc2sc(C(=O)Nc3cc(OC)c(OC)c(OC)c3)c(C)c2c1=O	2.5	4.1	2.5	2.6	1.4	4.8
O=C(CCCn1nnnc1CN1CCOCC1)N1CCN(c2ccccc2F)CC1	2.1	9.5	1.3	0.2	15.5*	4.3
O=C(NC1CCCCC1)C(c1ccc2ncccc2c1)N(Cc1ccc2c(c1)OCO2)C(=O)c1cccs1 (stereo not drawn)	6.1	-4.5	11.8	0.9	-3.7	2.8
COC(=O)c1ccc(S(=O)(=O)NCc2ccc(OC)cc2)n1C	-0.1	6.8	3.6	-1.2	-3.9	28.7*
Brc1cccc(C=Nc2cccc3ncccc23)c1	2.7	-5.6	-7.8	-1.4	-0.6	4.5

Compound activity as filed in PubChem BioAssay.
